This is a sample that favours compounds with a hit; in the whole collection about 2.2% have one here.
ADAM17 inh: inhibits human ADAM17 | recombinant ADAM17, EDANS/DABCYL FRET peptide cleavage | actives 0.83% (n = 370,000) | P78536 | AID 720648 | inhibition, % at 6.95 µM;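 active = inhibition above the mean of compounds lying between control limits plus 3 SD, set per campaign, cut at about 8.5% in these data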
GC-A act: GC-A (human) enzyme activation. AID 1671463. actives 0.14% (n = 370,000). activation, % at 10 µM. HEK293 GC-A cells, cGMP TR-FRET, EC30 ANP; 0% at EC30 ANP, 100% saturating ANP; in the data active = activation above about 40%
ADAM10 inh: ADAM10 inhibition, QFRET primary screen | O14672 | recombinant ADAM10, EDANS/DABCYL FRET peptide cleavage, 3 h | inhibition, % at 7 µM | actives 0.62% (n = 370,000) | AID 720582;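 active = inhibition above a per-campaign cutoff equal to the mean of compounds falling between control-based bounds plus 3 SD, cut at about 20% in these data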
Target sequence (O14672 214-748 limits assumed): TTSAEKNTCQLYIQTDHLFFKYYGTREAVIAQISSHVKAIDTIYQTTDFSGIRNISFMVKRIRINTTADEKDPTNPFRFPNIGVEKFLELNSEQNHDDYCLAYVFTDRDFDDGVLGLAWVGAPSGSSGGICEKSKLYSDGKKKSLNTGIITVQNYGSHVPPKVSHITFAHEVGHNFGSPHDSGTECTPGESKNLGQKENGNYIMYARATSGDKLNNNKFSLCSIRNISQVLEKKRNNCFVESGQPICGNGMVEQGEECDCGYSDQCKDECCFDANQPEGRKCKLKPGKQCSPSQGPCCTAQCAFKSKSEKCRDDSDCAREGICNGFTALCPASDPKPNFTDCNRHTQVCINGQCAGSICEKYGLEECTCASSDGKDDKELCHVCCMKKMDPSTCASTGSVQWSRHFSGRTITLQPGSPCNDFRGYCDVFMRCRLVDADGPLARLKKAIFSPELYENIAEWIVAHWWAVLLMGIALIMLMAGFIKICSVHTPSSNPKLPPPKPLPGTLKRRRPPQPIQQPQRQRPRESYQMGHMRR
proKLK7 act: activators of human kallikrein-7 zymogen; purified proKLK7, EDANS-DABCYL substrate fluorescence; 100% is mature enzyme control, 0% vehicle; activation, % at 7 µM; actives 0.9% (n = 370,000);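 active = activation above the mean of all tested compounds plus 3 SD, computed per campaign excluding outliers beyond control limits, cut at about 13% in these data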
GC-B act: GC-B (human) receptor activation. HEK293-GC-B cells, CNP EC30, cGMP TR-FRET; 0% at EC30 CNP, 100% saturating CNP. activation, % at 10 µM. actives 0.11% (n = 370,000). AID 1920062;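 active = activation at 10 µM reaching about 35% in either raw or pattern-adjusted values, limit read from the data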
KLK7 act conf: confirmation of human kallikrein-7 zymogen activators | purified proKLK7, EDANS-DABCYL substrate fluorescence; scaled: vehicle 0, mature enzyme 100 | AID 686949 | shares compounds with proKLK7 act | activation, % at 7 µM | actives 68% (n = 3,200);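 active = activation, as change over the incubation, above the mean of all tested compounds plus 3 SD, cut at about 13% in these data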
EDANS interfere: fluorescence interference counter-screen for KLK7 activators; shares compounds with proKLK7 act; EDANS-DABCYL substrate fluorescence interference, no enzyme, 4 h; solvent 0%, active enzyme control 100%; activation, % at 7 µM; actives 80% (n = 3,200); AID 686952;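 active = activation above the all-compound mean plus 3 SD, ignoring values outside control-based bounds, cut at about 4.8% in these data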;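 note: value is the 4 h activation minus the activation read at time zero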
K7 EDANS ctr: EDANS fluorescence interference in dose response, no enzyme. EC50, µM. EDANS-DABCYL peptide fluorescence interference. actives 20% (n = 250). shares compounds with proKLK7 act;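 active = compounds that raise the fluorescence signal in this interference counterscreen, with EC50 at or below 10 µM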;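 note: intact quenched peptide substrate alone read at 355 nm excitation and 520 nm emission; signal is fluorescence gain from T0 to T4 after four hours at room temperature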
Each line names hits and unclear results; the compound was inactive in the other large screens (follow-up assays come after a bar, where shown).

Cn1c(C(=O)NCc2ccccn2)cc2c(=O)n3ccccc3nc21	proKLK7 act 53 | KLK7 act conf 66 | EDANS interfere 67
COc1ccc(OC)c(S(=O)(=O)N2CCCCC2C(=O)N2CCN(c3ccccc3F)CC2)c1 (configuration not stated)	none
Cc1[nH]n(-c2cccc3ccccc23)c(=O)c1C=Nc1ccc2[nH]c(=O)[nH]c2c1	none
CCN(CC)C(=O)[C@H]1C[C@H](CC(=O)NCCN2CCOCC2)C(=O)N2CCc3c([nH]c4cc(-c5ccco5)ccc34)[C@]12C	proKLK7 act 120 | KLK7 act conf 148 | EDANS interfere 194
CC1CCCN(C(=O)c2cc3c(=O)n4ccccc4nc3s2)C1 (configuration not stated)	proKLK7 act 26 | KLK7 act conf 30 | EDANS interfere 34
COc1ccc(OC)c2c1C(=O)CC2C (configuration not stated)	proKLK7 act 43.0 | KLK7 act conf 49.3 | EDANS interfere 49.4
O=C1CCC(C(=O)OCc2cc(=O)oc3ccc4ccccc4c23)=NN1	proKLK7 act 145 | KLK7 act conf 357 | EDANS interfere 371
Cc1cc(C)c2c(N)c3cccc(C)c3nc2n1	proKLK7 act 15 | KLK7 act conf 46 | EDANS interfere 42
O=C(O)c1ccc(/C=N/NC(=O)c2cc(-c3cccs3)nc3ccccc23)cc1	proKLK7 act 23 | KLK7 act conf 28 | EDANS interfere 21 | K7 EDANS ctr inactive
Cc1ccc(S(=O)(=O)NN2C(=O)c3ccccc3NC2(C)C)cc1	proKLK7 act 49.4 | KLK7 act conf 49.6 | EDANS interfere 42.6
O=C1CCC(=O)N1c1nc2nc(-c3ccccc3)cc(-c3ccccc3)n2n1	proKLK7 act 31 | KLK7 act conf 40 | EDANS interfere 44
CSc1ccc(/C=C/C(=O)N2CCCN(C)CC2)cc1	proKLK7 act 16.9 | KLK7 act conf inactive | EDANS interfere 5.9
CCOC(=O)CC[C@@H]1CC[C@]2(CCCN(S(=O)(=O)c3ccccc3)C2)O1	none
CN(C)C(=O)COc1ccc2cc(-c3ccccc3)c(=O)oc2c1	proKLK7 act 33 | KLK7 act conf 66 | EDANS interfere 74
COc1ccc(/C=C/C(O)=C2/C(=O)N(C)C3(C)CC2c2ccccc2O3)cc1 (configuration not stated)	none
CCCCc1cc(=O)oc2cc(O)ccc12	proKLK7 act 56 | KLK7 act conf 79 | EDANS interfere 78
CNc1cncc(-c2ccc(O)cc2)n1	proKLK7 act 41.0 | KLK7 act conf 18.9 | EDANS interfere 18.6
COc1ccc(/C=C/C(O)=C2/C(=O)NC3(C)CC2c2ccccc2O3)c(OC)c1OC (configuration not stated)	proKLK7 act 15 | KLK7 act conf 15 | EDANS interfere 10 | K7 EDANS ctr inactive
CNC(=S)NNC(=O)c1cccs1	proKLK7 act 13 | KLK7 act conf 14 | EDANS interfere 13
Cc1occc1-c1nnc(SCC(=O)Nc2ccccn2)n1-c1ccccc1	none
O=C(Nc1nc2c(Br)cccc2s1)c1ccc2c(c1)OCCO2	none (no result: proKLK7 act)
COc1ccccc1N1C(=O)c2ccccc2NC1c1ccc(O)cc1 (configuration not stated)	proKLK7 act 23 | KLK7 act conf 20 | EDANS interfere 26
CNc1cncc(-c2ccc(CN(C)C)cc2)n1	proKLK7 act 116.0 | KLK7 act conf 72.3 | EDANS interfere 82.2
c1cc2c3c(cccc3c1)C(N1CCOCC1)=N2	proKLK7 act 44.3 | KLK7 act conf 47.4 | EDANS interfere 46.0
Cc1cc(NCCCOC(C)C)n2c(nc3ccccc32)c1C#N	none
CN1Cc2nnn(Cc3ccccc3)c2-c2ccccc2S1(=O)=O	none
CCN(CC)C(=O)[C@H]1C[C@H](CC(=O)NCCCn2ccnc2)C(=O)N2CCc3c([nH]c4cc(-c5ccco5)ccc34)[C@]12C	proKLK7 act 95 | KLK7 act conf 69 | EDANS interfere 74
COc1cc(/C=C2\SC(=S)N(CCC(=O)Nc3ccccc3)C2=O)cc(OC)c1OC	none
COc1cccc(Nc2nc(-c3ccccc3O)nc3ccccc23)c1	none
CC[C@]12c3[nH]c4cc(-c5ccco5)ccc4c3CCN1C(=O)[C@@H](CC(=O)NCc1ccco1)C[C@@H]2C(=O)N1CCN(C(=O)c2ccco2)CC1	proKLK7 act 134 | KLK7 act conf 95 | EDANS interfere 104
CCC(=O)Nc1ccc2ccccc2c1	none
O=c1c2ccccc2n(Cc2ccco2)n1[C@@H](Cc1ccccc1)Cn1cc(-c2ccc(-c3ccccc3)cc2)nn1	none
CCn1c2ccccc2c2cc(C=NNC(=O)c3cc(-c4ccc(OC)cc4)n[nH]3)ccc21	proKLK7 act 50.3 | KLK7 act conf inactive | EDANS interfere inactive
CS(=O)(=O)c1ccc(-c2csc(C(O)(c3ccccc3)C(F)(F)F)n2)cc1 (configuration not stated)	none
COc1cccc2c(=O)cn[nH]c12	proKLK7 act 84 | KLK7 act conf 66 | EDANS interfere 64
CC(C)[C@@H]1NC(=O)[C@H]2C[C@@]3(c4ccccc4)c4ccccc4N[C@H]3N2C1=O	none
COC(=O)c1ccc(C(=O)Nc2ccc3nc(-c4cccnc4)[nH]c3c2)cc1	proKLK7 act 20 | KLK7 act conf inactive | EDANS interfere inactive
COc1ccc(C2C(C#N)=C(C)NC3=C2C(=O)CC(C)(C)C3)cc1 (configuration not stated)	proKLK7 act 20.6 | KLK7 act conf 60.7 | EDANS interfere 66.1
